# According to paper PMC8384837, “Expanding the binding specificity for RNA recognition by a PUF domain”:
# Columns and labels:
# Experiment in all cases: yeast three-hybrid, YBZ-1, SC-Leu-His + 0.5 mM 3-AT, 4 days
# Settings in all cases: tags: N-Gal4 AD-HA kept; label: inside an RPR1-promoter hybrid RNA with tandem MS2 sites; ssRNA
# PUM1 PUF domain R3-YCV = PUM1 PUF domain R3-YCV (Homo sapiens, UniProt Q14671 828-1176, C935Y;R936C;Q939V)
# Summary of the method: (§1)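 Each repeat of the Pumilio-1 PUF domain was randomized at its three base-contacting residues, and these libraries were co-expressed from a centromeric plasmid with matching RNA elements in strain YBZ-1. After four days on SC-Leu (input) or SC-Leu-His + 0.5 mM 3-AT (selection), the repeat regions were PCR-amplified and Illumina-sequenced. The interaction score compares variant frequency between input and selection as a log change, computed in log2 with a pseudocount of 1 for absent variants.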
# PUM1 PUF domain R6-FRE = molecular target: T1, PUM1 PUF domain R6-FRE (Homo sapiens, UniProt Q14671 828-1176, N1043F;Y1044R;Q1047E)
# T1 sequence: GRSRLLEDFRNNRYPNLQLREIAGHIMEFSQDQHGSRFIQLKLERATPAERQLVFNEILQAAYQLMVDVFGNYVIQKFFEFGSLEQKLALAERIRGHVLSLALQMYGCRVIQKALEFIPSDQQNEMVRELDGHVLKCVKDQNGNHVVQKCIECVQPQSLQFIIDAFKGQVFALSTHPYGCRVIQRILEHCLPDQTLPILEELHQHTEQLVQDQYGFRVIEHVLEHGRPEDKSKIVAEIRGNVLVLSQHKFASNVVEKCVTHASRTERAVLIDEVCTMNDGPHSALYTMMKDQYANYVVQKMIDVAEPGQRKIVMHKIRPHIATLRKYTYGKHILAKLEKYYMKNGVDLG
# Summary of the method: as §1
# PUM1 PUF domain R4-CCM = PUM1 PUF domain R4-CCM (Homo sapiens, UniProt Q14671 828-1176, N971C;H972C;Q975M)
# Summary of the method: as §1
# PUM1 PUF domain R2-KFG = PUM1 PUF domain R2-KFG (Homo sapiens, UniProt Q14671 828-1176, N899K;Y900F;Q903G)
# Summary of the method: as §1
# PUM1 PUF domain R4-WGF = PUM1 PUF domain R4-WGF (Homo sapiens, UniProt Q14671 828-1176, N971W;H972G;Q975F)
# Summary of the method: as §1
# PUM1 PUF domain R5-KYG = PUM1 PUF domain R5-KYG (Homo sapiens, UniProt Q14671 828-1176, C1007K;R1008Y;Q1011G)
# Summary of the method: as §1
# PUM1 PUF domain R4-YLL = PUM1 PUF domain R4-YLL (Homo sapiens, UniProt Q14671 828-1176, N971Y;H972L;Q975L)
# Summary of the method: as §1
# PUM1 PUF domain R4-PWC = PUM1 PUF domain R4-PWC (Homo sapiens, UniProt Q14671 828-1176, N971P;H972W;Q975C)
# Summary of the method: as §1
# PUM1 PUF domain R8-KWL = PUM1 PUF domain R8-KWL (Homo sapiens, UniProt Q14671 828-1176, N1122K;Y1123W;Q1126L)
# Summary of the method: as §1
# PUM1 PUF domain R5-DFG = PUM1 PUF domain R5-DFG (Homo sapiens, UniProt Q14671 828-1176, C1007D;R1008F;Q1011G)
# Summary of the method: as §1
# PUM1 PUF domain R1-KRD = PUM1 PUF domain R1-KRD (Homo sapiens, UniProt Q14671 828-1176, S863K;Q867D)
# Summary of the method: as §1
# PUM1 PUF domain R1-HRR = PUM1 PUF domain R1-HRR (Homo sapiens, UniProt Q14671 828-1176, S863H;Q867R)
# Summary of the method: as §1
# PUM1 PUF domain R1-NGR = PUM1 PUF domain R1-NGR (Homo sapiens, UniProt Q14671 828-1176, S863N;R864G;Q867R)
# Summary of the method: as §1
# PUM1 PUF domain R7-RRG = PUM1 PUF domain R7-RRG (Homo sapiens, UniProt Q14671 828-1176, S1079R;N1080R;E1083G)
# Summary of the method: as §1
# PUM1 PUF domain R4-WAT = PUM1 PUF domain R4-WAT (Homo sapiens, UniProt Q14671 828-1176, N971W;H972A;Q975T)
# Summary of the method: as §1
# PUM1 PUF domain R4-SMR = PUM1 PUF domain R4-SMR (Homo sapiens, UniProt Q14671 828-1176, N971S;H972M;Q975R)
# Summary of the method: as §1
# PUM1 PUF domain R5-SNG = PUM1 PUF domain R5-SNG (Homo sapiens, UniProt Q14671 828-1176, C1007S;R1008N;Q1011G)
# Summary of the method: as §1
# PUM1 PUF domain R7-GSR = PUM1 PUF domain R7-GSR (Homo sapiens, UniProt Q14671 828-1176, S1079G;N1080S;E1083R)
# Summary of the method: as §1
# PUM1 PUF domain R7-LER = PUM1 PUF domain R7-LER (Homo sapiens, UniProt Q14671 828-1176, S1079L;N1080E;E1083R)
# Summary of the method: as §1
# PUM1 PUF domain R1-CFK = PUM1 PUF domain R1-CFK (Homo sapiens, UniProt Q14671 828-1176, S863C;R864F;Q867K)
# Summary of the method: as §1
# Chain of PUM1 PUF domain R5-KYG (Q14671 828-1176 C1007K/R1008Y/Q1011G): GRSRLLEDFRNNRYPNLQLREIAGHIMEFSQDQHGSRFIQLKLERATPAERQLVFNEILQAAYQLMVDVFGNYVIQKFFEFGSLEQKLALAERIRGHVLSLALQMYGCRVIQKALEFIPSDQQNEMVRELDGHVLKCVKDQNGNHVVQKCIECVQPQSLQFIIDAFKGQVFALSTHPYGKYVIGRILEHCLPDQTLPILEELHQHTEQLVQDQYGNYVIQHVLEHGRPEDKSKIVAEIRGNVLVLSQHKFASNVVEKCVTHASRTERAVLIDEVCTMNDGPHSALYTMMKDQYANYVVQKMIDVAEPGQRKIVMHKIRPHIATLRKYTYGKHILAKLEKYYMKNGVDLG
sequence,measurement,setting,value
GGCUAGAACUAGUGGAUCCCCCGGCGCCCGGCGGCUCGAGCCCGGGUAAGUGUAAGUAGUCUGCAUGCCGCCGGGCGCCAUGCCUGCAGGUCGACUCUAGAAAACAUG,binding signal,PUM1 PUF domain R3-YCV,2.69 log2 enrichment (interaction score)
GGCUAGAACUAGUGGAUCCCCCGGCGCCCGGCGGCUCGAGCCCGGGUAAGUGUAAAUAGUCUGCAUGCCGCCGGGCGCCAUGCCUGCAGGUCGACUCUAGAAAACAUG,binding signal,PUM1 PUF domain R6-FRE,3.3 log2 enrichment (interaction score)
same,binding signal,PUM1 PUF domain R4-CCM,1.07 log2 enrichment (interaction score)
same,binding signal,PUM1 PUF domain R2-KFG,7.86 log2 enrichment (interaction score)
same,binding signal,PUM1 PUF domain R4-WGF,4.73 log2 enrichment (interaction score)
same,binding signal,PUM1 PUF domain R5-KYG,3.77 log2 enrichment (interaction score)
same,binding signal,PUM1 PUF domain R4-YLL,4.38 log2 enrichment (interaction score)
same,binding signal,PUM1 PUF domain R4-PWC,7.51 log2 enrichment (interaction score)
same,binding signal,PUM1 PUF domain R8-KWL,5.16 log2 enrichment (interaction score)
same,binding signal,PUM1 PUF domain R5-DFG,3.79 log2 enrichment (interaction score)
GGCUAGAACUAGUGGAUCCCCCGGCGCCCGGCGGCUCGAGCCCGGGUAAGUGUGAAUAGUCUGCAUGCCGCCGGGCGCCAUGCCUGCAGGUCGACUCUAGAAAACAUG,binding signal,PUM1 PUF domain R5-KYG,2.74 log2 enrichment (interaction score)
GGCUAGAACUAGUGGAUCCCCCGGCGCCCGGCGGCUCGAGCCCGGGUAAGUGUAUAUAGUCUGCAUGCCGCCGGGCGCCAUGCCUGCAGGUCGACUCUAGAAAACAUG,binding signal,PUM1 PUF domain R4-CCM,2.39 log2 enrichment (interaction score)
GGCUAGAACUAGUGGAUCCCCCGGCGCCCGGCGGCUCGAGCCCGGGUAAGUGUAAAUCGUCUGCAUGCCGCCGGGCGCCAUGCCUGCAGGUCGACUCUAGAAAACAUG,binding signal,PUM1 PUF domain R1-KRD,3.37 log2 enrichment (interaction score)
same,binding signal,PUM1 PUF domain R1-HRR,2.84 log2 enrichment (interaction score)
same,binding signal,PUM1 PUF domain R1-NGR,4.09 log2 enrichment (interaction score)
GGCUAGAACUAGUGGAUCCCCCGGCGCCCGGCGGCUCGAGCCCGGGUAAGUCUAAAUAGUCUGCAUGCCGCCGGGCGCCAUGCCUGCAGGUCGACUCUAGAAAACAUG,binding signal,PUM1 PUF domain R7-RRG,3.12 log2 enrichment (interaction score)
GGCUAGAACUAGUGGAUCCCCCGGCGCCCGGCGGCUCGAGCCCGGGUAAGUGUACAUAGUCUGCAUGCCGCCGGGCGCCAUGCCUGCAGGUCGACUCUAGAAAACAUG,binding signal,PUM1 PUF domain R4-WAT,2.53 log2 enrichment (interaction score)
same,binding signal,PUM1 PUF domain R4-SMR,2.97 log2 enrichment (interaction score)
GGCUAGAACUAGUGGAUCCCCCGGCGCCCGGCGGCUCGAGCCCGGGUAAGCGUAAAUAGUCUGCAUGCCGCCGGGCGCCAUGCCUGCAGGUCGACUCUAGAAAACAUG,binding signal,PUM1 PUF domain R8-KWL,5.91 log2 enrichment (interaction score)
GGCUAGAACUAGUGGAUCCCCCGGCGCCCGGCGGCUCGAGCCCGGGUAAGUGUUAAUAGUCUGCAUGCCGCCGGGCGCCAUGCCUGCAGGUCGACUCUAGAAAACAUG,binding signal,PUM1 PUF domain R5-SNG,3.2 log2 enrichment (interaction score)
same,binding signal,PUM1 PUF domain R5-DFG,6.17 log2 enrichment (interaction score)
GGCUAGAACUAGUGGAUCCCCCGGCGCCCGGCGGCUCGAGCCCGGGUAAGUGUCAAUAGUCUGCAUGCCGCCGGGCGCCAUGCCUGCAGGUCGACUCUAGAAAACAUG,binding signal,PUM1 PUF domain R5-KYG,5.55 log2 enrichment (interaction score)
same,binding signal,PUM1 PUF domain R5-DFG,2 log2 enrichment (interaction score)
GGCUAGAACUAGUGGAUCCCCCGGCGCCCGGCGGCUCGAGCCCGGGUAAGUUUAAAUAGUCUGCAUGCCGCCGGGCGCCAUGCCUGCAGGUCGACUCUAGAAAACAUG,binding signal,PUM1 PUF domain R7-GSR,4.22 log2 enrichment (interaction score)
same,binding signal,PUM1 PUF domain R7-LER,3.41 log2 enrichment (interaction score)
same,binding signal,PUM1 PUF domain R7-RRG,4.6 log2 enrichment (interaction score)
GGCUAGAACUAGUGGAUCCCCCGGCGCCCGGCGGCUCGAGCCCGGGUAAGUGUAAAUUGUCUGCAUGCCGCCGGGCGCCAUGCCUGCAGGUCGACUCUAGAAAACAUG,binding signal,PUM1 PUF domain R1-CFK,3.31 log2 enrichment (interaction score)
same,binding signal,PUM1 PUF domain R1-HRR,2.71 log2 enrichment (interaction score)
same,binding signal,PUM1 PUF domain R1-NGR,2.32 log2 enrichment (interaction score)
